Measured values: PubChem BioAssay AID1159580 (chemical genetic matrix, 2015)
“And” between values parts separate entries of the source, which are not always exact repeats. Identical values can stand only once. Screen size: about 5,500 compounds; about 2,000 (36%) were called active. Roughly 18% stayed inconclusive and do not appear here. Cut-off read from the data, not from the text of the source: active = normalized growth mostly below about 0.91 (no sharp cut-off); inconclusive = no clear call, values can overlap the other calls; inactive = mostly above about 0.92. Some of the results follow.

Experiment: chemical genetic growth profiling, strain panel (AID 1159580);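 note: tested at 20 µM; growth read once vehicle control cultures reached saturation at 30 °C; 1 = growth at the plate median or of vehicle wells; lower values mean less growth of the strain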
Conditions: growth OD
[1] = S. cerevisiae deletion strains, locus YAL013W, strain DEP1, hits give low values
[2] = S. cerevisiae deletion strains, locus YBR229C, strain ROT2, hits give low values
[3] = S. cerevisiae deletion strains, locus YDL101C, strain DUN1, hits give low values
[4] = S. cerevisiae deletion strains, locus YDR150W, strain NUM1, hits give low values
[5] = S. cerevisiae deletion strains, locus YEL061C, strain CIN8, hits give low values
[6] = S. cerevisiae deletion strains, locus YGR078C, strain PAC10, hits give low values
[7] = S. cerevisiae deletion strains, locus YHR030C, strain SLT2, hits give low values
[8] = S. cerevisiae deletion strains, locus YJR043C, strain POL32, hits give low values
[9] = S. cerevisiae deletion strains, locus YJR075W, strain HOC1, hits give low values
[10] = S. cerevisiae deletion strains, locus YLR039C, strain RIC1, hits give low values
[11] = S. cerevisiae deletion strains, locus YLR262C, strain YPT6, hits give low values
[12] = S. cerevisiae deletion strains, locus YMR263W, strain SAP30, hits give low values
[13] = S. cerevisiae deletion strains, locus YNL153C, strain GIM3, hits give low values
[14] = S. cerevisiae deletion strains, locus YNL322C, strain KRE1, hits give low values
[15] = S. cerevisiae deletion strains, locus YPL055C, strain LGE1, hits give low values
[16] = S. cerevisiae deletion strains, locus YPL241C, strain CIN2, hits give low values

Measured: normalized growth

CNC(=O)Oc1ccc2c(c1)C1(C)CCN(C)C1N2C (stereo not given)
inactive: [1] 0.999 | S. cerevisiae deletion strains, locus YAL040C, strain CLN3, hits give low values 0.99 | S. cerevisiae deletion strains, locus YBR021W, strain FUR4, hits give low values 1.04 and 1.03 | [2] 1 and 1.01 | S. cerevisiae deletion strains, locus YCL029C, strain bik1, hits give low values 0.991 and 1.01 | S. cerevisiae deletion strains, locus YCL061C, strain MRC1 (second series), hits give low values 0.978 | S. cerevisiae deletion strains, locus YDL035C, strain GPR1, hits give low values 1.01 and 1 | S. cerevisiae deletion strains, locus YDL074C, strain BRE1, hits give low values 1.01 and 1 | [3] 0.994 and 0.998 | S. cerevisiae deletion strains, locus YDL134C, strain PPH21, hits give low values 1.06 and 1 | S. cerevisiae deletion strains, locus YDL185W, strain tfp1, hits give low values 0.966 and 1.01 | S. cerevisiae deletion strains, locus YDL192W, strain arf1, hits give low values 1.02 and 1.01 | S. cerevisiae deletion strains, locus YDR101C, strain arx1, hits give low values 0.98 and 1.01 | [4] 1.01 | S. cerevisiae deletion strains, locus YDR162C, strain NBP2, hits give low values 1.01 and 0.986 | S. cerevisiae deletion strains, locus YDR318W, strain mcm21, hits give low values 1.02 and 1.01 | S. cerevisiae deletion strains, locus YDR363W, strain ESC2, hits give low values 0.964 | S. cerevisiae deletion strains, locus YDR388W, hits give low values 0.994 and 1.01 | S. cerevisiae deletion strains, locus YDR502C, strain sam2, hits give low values 0.993 and 0.995 | [5] 1 and 1.01 | S. cerevisiae deletion strains, locus YER002W, strain NOP16, hits give low values 0.993 | S. cerevisiae deletion strains, locus YER110C, hits give low values 0.972 and 1.02 | S. cerevisiae deletion strains, locus YER155C, strain BEM2, hits give low values 0.995 and 1.01 | S. cerevisiae deletion strains, locus YER167W, strain BCK2, hits give low values 0.996 and 1.02 | S. cerevisiae deletion strains, locus YGL078C, strain dbp3, hits give low values 1.01 | S. cerevisiae deletion strains, locus YGL086W, strain mad1, hits give low values 0.957 and 1.01 | S. cerevisiae deletion strains, locus YGL248W, strain PDE1, hits give low values 1.02 and 1.01 | [6] 1 and 0.991 | S. cerevisiae deletion strains, locus YGR135W, strain pre9, hits give low values 1.04 and 0.982 | S. cerevisiae deletion strains, locus YGR229C, strain SMI1, hits give low values 0.977 | S. cerevisiae deletion strains, locus YGR252W, strain gcn5, hits give low values 1.2 and 0.984 | [7] 0.998 and 1.01 | S. cerevisiae deletion strains, locus YHR079C, strain IRE1 (second series), hits give low values 0.976 and 1.02 | S. cerevisiae deletion strains, locus YHR094C, strain hxt1, hits give low values 0.991 and 1.01 | S. cerevisiae deletion strains, locus YHR129C, strain ARP1, hits give low values 1 and 1.02 | S. cerevisiae deletion strains, locus YHR200W, strain rpn10, hits give low values 0.995 and 1.01 | S. cerevisiae deletion strains, locus YIL066C, strain RNR3, hits give low values 1 and 1.01 | S. cerevisiae deletion strains, locus YIL073C, strain SPO22, hits give low values 0.935 and 1.03 | S. cerevisiae deletion strains, locus YIL125W, strain kgd1, hits give low values 0.995 and 1.02 | S. cerevisiae deletion strains, locus YIR030C, strain dcg1, hits give low values 1 and 1.02 | S. cerevisiae deletion strains, locus YJL095W, strain BCK1, hits give low values 1.06 and 1.02 | S. cerevisiae deletion strains, locus YJL134W, strain LCB3, hits give low values 0.997 and 1 | S. cerevisiae deletion strains, locus YJL168C, strain set2, hits give low values 0.983 and 1.01 | S. cerevisiae deletion strains, locus YJL187C, strain SWE1 (second series), hits give low values 1.01 and 1 | [8] 1.02 and 1.04 | [9] 0.98 and 0.984 and 0.995 | S. cerevisiae deletion strains, locus YKL009W, strain mrt4, hits give low values 1.02 and 1.04 | S. cerevisiae deletion strains, locus YKL068W, hits give low values 0.976 and 1 | S. cerevisiae deletion strains, locus YKL085W, strain MDH1 (second series), hits give low values 0.98 and 1.02 | S. cerevisiae deletion strains, locus YKL085W, strain MDH1, hits give low values 0.98 and 1.02 | S. cerevisiae deletion strains, locus YKL190W, strain CNB1, hits give low values 1.01 | S. cerevisiae deletion strains, locus YKR001C, strain vps1, hits give low values 1 and 1.02 | [10] 1.11 and 1.07 | S. cerevisiae deletion strains, locus YLR058C, strain SHM2, hits give low values 1.02 and 1.01 | S. cerevisiae deletion strains, locus YLR102C, strain apc9, hits give low values 0.974 and 1.02 | [11] 1.14 and 1.01 | S. cerevisiae deletion strains, locus YLR268W, strain sec22, hits give low values 0.995 and 0.998 | S. cerevisiae deletion strains, locus YLR330W, strain CHS5, hits give low values 1 and 1.01 | S. cerevisiae deletion strains, locus YLR342W, strain FKS1 (second series), hits give low values 1.03 and 1.05 | S. cerevisiae deletion strains, locus YLR371W, strain rom2, hits give low values 0.979 and 1.02 | S. cerevisiae deletion strains, locus YLR418C, strain cdc73, hits give low values 1 and 0.92 | S. cerevisiae deletion strains, locus YML016C, strain PPZ1, hits give low values 0.99 and 1.01 | S. cerevisiae deletion strains, locus YML032C, strain rad52, hits give low values 1.04 and 1.02 | S. cerevisiae deletion strains, locus YML124C, strain tub3, hits give low values 0.992 and 1 | S. cerevisiae deletion strains, locus YMR078C, strain ctf18, hits give low values 0.981 and 1.02 | S. cerevisiae deletion strains, locus YMR223W, strain ubp8, hits give low values 1.03 and 1.02 | [12] 0.983 and 0.988 | S. cerevisiae deletion strains, locus YMR307W, strain GAS1, hits give low values 1 and 1.24 and 1.1 | S. cerevisiae deletion strains, locus YNL067W, strain RPL9B, hits give low values 0.993 and 1 | S. cerevisiae deletion strains, locus YNL128W, strain TEP1, hits give low values 0.977 and 0.975 | [13] 1 | S. cerevisiae deletion strains, locus YNL175C, strain NOP13, hits give low values 1.01 | S. cerevisiae deletion strains, locus YNL197C, strain WHI3, hits give low values 1 | S. cerevisiae deletion strains, locus YNL224C, strain SQS1, hits give low values 0.999 | S. cerevisiae deletion strains, locus YNL233W, strain BNI4, hits give low values 0.999 and 0.995 | S. cerevisiae deletion strains, locus YNL250W, strain rad50, hits give low values 0.94 and 1.02 | S. cerevisiae deletion strains, locus YNL271C, strain bni1, hits give low values 0.994 and 1.02 | S. cerevisiae deletion strains, locus YNL298W, strain CLA4, hits give low values 0.993 and 1.02 | S. cerevisiae deletion strains, locus YNL307C, strain MCK1, hits give low values 0.989 and 1.01 | [14] 0.961 and 0.998 and 1.01 | S. cerevisiae deletion strains, locus YNR052C, strain pop2, hits give low values 1.01 and 1.02 | S. cerevisiae deletion strains, locus YOL006C, strain TOP1, hits give low values 0.949 and 0.93 | S. cerevisiae deletion strains, locus YOL012C, strain htz1 1.18 and 1.01 | S. cerevisiae deletion strains, locus YOL147C, strain pex11, hits give low values 0.995 and 1.01 | S. cerevisiae deletion strains, locus YOR061W, strain CKA2, hits give low values 1 and 1.01 | S. cerevisiae deletion strains, locus YOR069W, strain VPS5, hits give low values 0.996 and 1.01 | S. cerevisiae deletion strains, locus YOR083W, strain WHI5 (second series), hits give low values 1.01 | S. cerevisiae deletion strains, locus YOR136W, strain idh2, hits give low values 0.979 and 1.01 | S. cerevisiae deletion strains, locus YOR144C, strain elg1, hits give low values 1 and 1.01 | S. cerevisiae deletion strains, locus YOR184W, strain ser1, hits give low values 1.05 and 1.06 | S. cerevisiae deletion strains, locus YOR316C, strain cot1, hits give low values 0.988 and 1.02 | [15] 0.987 | [16] 1.01 | S. cerevisiae deletion strains, locus YPR119W, strain clb2, hits give low values 0.984 and 1.01 | S. cerevisiae deletion strains, locus YPR141C, strain kar3, hits give low values 0.981 and 1.02 | S. cerevisiae deletion strains, locus YPR163C, strain tif3, hits give low values 0.992 and 1.01 | S. cerevisiae deletion strains, locus YPR167C, strain met16, hits give low values 0.999 and 1.02 | S. cerevisiae deletion strains, strain wtn01, hits give low values 0.962 and 1 | S. cerevisiae strains, strain wild type, hits give low values 1.01

CS/C(N)=N\N=C/c1c(F)cccc1Cl
inactive: [1] 0.998 | [2] 0.992 | S. cerevisiae deletion strains, locus YCL061C, strain MRC1, hits give low values 0.996 | [3] 1 | [4] 0.995 | [5] 1 | [6] 1.01 | [7] 0.988 | S. cerevisiae deletion strains, locus YHR087W, strain rtc3, hits give low values 0.979 | S. cerevisiae deletion strains, locus YJL187C, strain SWE1, hits give low values 0.986 | [8] 0.992 | [9] 0.991 | [10] 1.1 | S. cerevisiae deletion strains, locus YLR058C, strain SHM2 (second series), hits give low values 0.998 | S. cerevisiae deletion strains, locus YLR085C, strain ARP6, hits give low values 1.08 | [11] 1.03 | S. cerevisiae deletion strains, locus YML094W, strain GIM5, hits give low values 0.993 | S. cerevisiae deletion strains, locus YMR219W, strain ESC1, hits give low values 0.995 | [12] 1.02 | [13] 0.998 | S. cerevisiae deletion strains, locus YNL298W, strain CLA4 (second series), hits give low values 1.05 | [14] 1 | S. cerevisiae deletion strains, locus YNR030W, strain Alg12, hits give low values 1.05 | [15] 1 | [16] 0.988 | S. cerevisiae deletion strains, locus YPR135W, strain CTF4, hits give low values 1.03
